Activity calls are given as the source filed them. Rule for the calls: active = hit-call score of the fitted dose curve at least 0.9, where 1 is the maximum; inactive = score below 0.9.
Assays:
Details in all cases: mRNA level, 48 h; actives raise or lower the signal
[1] = read-out: Fatty acid synthase (Homo sapiens) (UniProt P49327); test: LTEA_HepaRG_FASN: Life Technologies and Expression Analysis (LTEA) Assay for Fatty Acid Synthase (FASN) using HepaRG (AID 2283448)
Method in brief: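 HepaRG, 48 h exposure, 8-pt half-log series top 100 uM, 0.5% DMSO vehicle, duplicates. Readout: FASN transcript by Fluidigm qRT-PCR; housekeeping-normalized; bidirectional curve fit vs DMSO baseline.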

[2] = read-out: Cyclin D2 (CCND2), CCND2 (gene 894); test: LTEA_HepaRG_CCND2: Life Technologies and Expression Analysis (LTEA) Assay for Cyclin D2 (CCND2) using HepaRG (AID 2283449)
Method in brief: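 CCND2 transcript levels, quantified by qRT-PCR and normalised to three housekeeping genes, were fitted bidirectionally against 0.5% DMSO. HepaRG cultures were dosed 48 h in duplicate with an 8-point half-log series up to 100 uM.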

[3] = read-out: Cyclin Dependent Kinase Inhibitor 1A (CDKN1A), CDKN1A (gene 1026); test: LTEA_HepaRG_CDKN1A: Life Technologies and Expression Analysis (LTEA) Assay for Cyclin Dependent Kinase Inhibitor 1A (CDKN1A) using HepaRG (AID 2283450)
Method in brief: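 Differentiated HepaRG cells in serum-free induction medium, exposed 48 h in duplicate to eight half-log concentrations up to 100 uM in 0.5% DMSO. mRNA measured by TaqMan qRT-PCR, normalized to ACTB, GAPDH, POLR2A; bidirectional fit versus DMSO.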

[4] = read-out: Cyclin D1 (CCND1), CCND1 (gene 595); test: LTEA_HepaRG_CCND1: Life Technologies and Expression Analysis (LTEA) Assay for Cyclin D1 (CCND1) using HepaRG (AID 2283451);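 for AC50: TaqMan qRT-PCR transcript level normalised to ACTB GAPDH and POLR2A housekeeping genes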
Method in brief: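 Differentiated HepaRG cells exposed 48 h in serum-free induction medium to eight half-log concentrations from 100 uM top, 0.5% DMSO, duplicates. CCND1 mRNA measured by Fluidigm TaqMan qRT-PCR, normalised to ACTB, GAPDH, POLR2A; bidirectional fit.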

[5] = read-out: flavin-containing dimethylaniline monooxygenases 3 (FMO3), FMO3 (gene 2328); test: LTEA_HepaRG_FMO3: Life Technologies and Expression Analysis (LTEA) Assay for flavin-containing dimethylaniline monooxygenases 3 (FMO3) using HepaRG (AID 2283453)
Method in brief: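 Eight-point concentration-response in serum-free HepaRG cultures (top 100 uM, 0.5% DMSO, 48 h). Read-out: FMO3 mRNA level normalized to three endogenous control genes, fitted bidirectionally versus vehicle.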

[6] = read-out: Cytochrome P450 (CYP1A1), CYP1A1 (gene 1543); test: LTEA_HepaRG_CYP1A1: Life Technologies and Expression Analysis (LTEA) Assay for Cytochrome P450 (CYP1A1) using HepaRG (AID 2283454)
Method in brief: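 Differentiated human HepaRG cells, after 48 h plating, exposed in duplicate for 48 h in serum-free induction medium to 8 half-log concentrations up to 100 uM in 0.5% DMSO. CYP1A1 mRNA by qRT-PCR, normalized to ACTB/GAPDH/POLR2A; bidirectional fit versus DMSO.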

[7] = read-out: CFLAR gene, CFLAR (gene 8837); test: LTEA_HepaRG_CFLAR: Life Technologies and Expression Analysis (LTEA) Assay for CFLAR gene using HepaRG (AID 2283455)
Method in brief: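 Transcript level by qRT-PCR (normalized to ACTB, GAPDH and POLR2A) after 48 h chemical exposure of HepaRG cells, top concentration 100 uM with half-log steps, 0.5% DMSO vehicle, duplicates; fitted bidirectionally against DMSO baseline.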

[8] = read-out: Forkhead box O1 (FOXO1), FOXO1 (gene 2308); test: LTEA_HepaRG_FOXO1: Life Technologies and Expression Analysis (LTEA) Assay for Forkhead box O1 (FOXO1) using HepaRG (AID 2283456)
Method in brief: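 FOXO1 transcript quantified by qRT-PCR after 48 h chemical exposure (top 100 uM, half-log steps, 0.5% DMSO) of HepaRG cells, housekeeping-normalized (ACTB/GAPDH/POLR2A). Changes fitted in both directions relative to vehicle.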

[9] = read-out: growth arrest and DNA damage 45 (GADD45A), GADD45A (gene 1647); test: LTEA_HepaRG_GADD45A: Life Technologies and Expression Analysis (LTEA) Assay for growth arrest and DNA damage 45 (GADD45A) using HepaRG (AID 2283458)
Method in brief: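 HepaRG, 48 h exposure, 8 conc. (top 100 uM, half-log steps), 0.5% DMSO vehicle, duplicates. Read-out: qRT-PCR mRNA level, housekeeping-normalized (ACTB/GAPDH/POLR2A). Curves fit bidirectionally vs DMSO baseline.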

[10] = read-out: Forkhead box O3 (FOXO3), FOXO3 (gene 2309); test: LTEA_HepaRG_FOXO3: Life Technologies and Expression Analysis (LTEA) Assay for Forkhead box O3 (FOXO3) using HepaRG (AID 2283459)
Method in brief: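 FOXO3 transcript measured by qRT-PCR (normalized to ACTB, GAPDH, POLR2A) after 48 h exposure of HepaRG cells in serum-free induction medium. Duplicates, eight half-log concentrations up to 100 uM, 0.5% DMSO; gain or loss fitted against DMSO.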

[11] = read-out: ABC Transporter (ABCB1), ABCB1 (gene 5243); test: LTEA_HepaRG_ABCB1: Life Technologies and Expression Analysis (LTEA) Assay for ABC Transporter (ABCB1) using HepaRG (AID 2283460)
Method in brief: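 ABCB1 transcript level measured by TaqMan qRT-PCR against three housekeeping genes after 48 h chemical exposure of differentiated HepaRG cells. Top concentration 100 uM, half-log steps, eight points, 0.5% DMSO vehicle; bidirectional fit relative to DMSO.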

[12] = read-out: growth arrest and DNA damage 45 (GADD45B), GADD45B (gene 4616); test: LTEA_HepaRG_GADD45B: Life Technologies and Expression Analysis (LTEA) Assay for growth arrest and DNA damage 45 (GADD45B) using HepaRG (AID 2283461)
Method in brief: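 Differentiated human HepaRG cells in serum-free induction medium exposed 48 h in duplicate to eight concentrations, top 100 uM, half-log steps, 0.5% DMSO. GADD45B mRNA by TaqMan qRT-PCR, normalized to ACTB, GAPDH, POLR2A; bidirectional fit versus DMSO.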

[13] = read-out: ABC Transporter (ABCC3), ABCC3 (gene 8714); test: LTEA_HepaRG_ABCC3: Life Technologies and Expression Analysis (LTEA) Assay for ABC Transporter (ABCC3) using HepaRG (AID 2283462)
Method in brief: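 Differentiated human HepaRG cells exposed 48 h in serum-free induction medium, 0.5% DMSO vehicle, 8-point half-log series to 100 uM in duplicate. ABCC3 mRNA by qRT-PCR, normalised to ACTB, GAPDH, POLR2A; bidirectional fit vs DMSO.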

[14] = read-out: ABC Transporter (ABCB11), ABCB11 (gene 8647); test: LTEA_HepaRG_ABCB11: Life Technologies and Expression Analysis (LTEA) Assay for ABC Transporter (ABCB11) using HepaRG (AID 2283463)
Method in brief: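 ABCB11 transcript levels quantified by TaqMan qRT-PCR against three housekeeping genes after 48 h chemical exposure of HepaRG cultures. Concentrations up to 100 uM in half-log steps, 0.5% DMSO vehicle; both induction and suppression scored.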

[15] = read-out: ABC Transporter (ABCC2), ABCC2 (gene 1244); test: LTEA_HepaRG_ABCC2: Life Technologies and Expression Analysis (LTEA) Assay for ABC Transporter (ABCC2) using HepaRG (AID 2283464)
Method in brief: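 Differentiated HepaRG cells in serum-free induction medium exposed 48 h to eight half-log concentrations up to 100 uM, 0.5% DMSO, in duplicate. ABCC2 mRNA measured by qRT-PCR (TaqMan, Fluidigm), normalized to ACTB, GAPDH and POLR2A. Fitted in both directions against DMSO.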

[16] = read-out: Broad substrate specificity ATP-binding cassette transporter ABCG2 (Homo sapiens) (UniProt Q9UNQ0); test: LTEA_HepaRG_ABCG2: Life Technologies and Expression Analysis (LTEA) Assay for ABC Transporter (ABCG2) using HepaRG (AID 2283465)
Method in brief: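 ABCG2 transcript was quantified by TaqMan qRT-PCR against three housekeeping genes in HepaRG cells. Cells were treated in duplicate for 48 h across an 8-point half-log series up to 100 uM, with 0.5% DMSO vehicle. Gain or loss versus DMSO was fit.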

[17] = read-out: ATP-citrate lyase (ACLY), ACLY (gene 47); test: LTEA_HepaRG_ACLY: Life Technologies and Expression Analysis (LTEA) Assay for ATP-citrate lyase (ACLY) using HepaRG (AID 2283466)
Method in brief: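 ACLY mRNA quantified by qRT-PCR on Fluidigm arrays against three housekeeping genes, after 48 h chemical treatment of HepaRG cells (top concentration 100 uM, half-log steps, 0.5% DMSO vehicle). Up- or down-regulation fitted relative to DMSO.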

[18] = read-out: Peroxisomal acyl-coenzyme A oxidase 1 (ACOX1) gene, ACOX1 (gene 51); test: LTEA_HepaRG_ACOX1: Life Technologies and Expression Analysis (LTEA) Assay for Peroxisomal acyl-coenzyme A oxidase 1 (ACOX1) gene using HepaRG (AID 2283467)
Method in brief: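 ACOX1 transcript levels were quantified by TaqMan qRT-PCR against three housekeeping genes after 48 h chemical exposure of differentiated human HepaRG cells. Exposure used eight half-log steps topping at 100 uM, 0.5% DMSO vehicle, in duplicate. Bidirectional curve fits were made relative to DMSO.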

[19] = read-out: catalase (CAT), CAT (gene 847); test: LTEA_HepaRG_CAT: Life Technologies and Expression Analysis (LTEA) Assay for catalase (CAT) using HepaRG (AID 2283452)
Method in brief: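 Expression of CAT was quantified by TaqMan qRT-PCR with ACTB/GAPDH/POLR2A normalization after 48 h chemical exposure of HepaRG. Eight-point half-log series, top 100 uM, in 0.5% DMSO; gain or loss fitted against vehicle.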

Measured: AC50

Fatty acid synthase (Homo sapiens), sequence (P49327 whole entry, looked up): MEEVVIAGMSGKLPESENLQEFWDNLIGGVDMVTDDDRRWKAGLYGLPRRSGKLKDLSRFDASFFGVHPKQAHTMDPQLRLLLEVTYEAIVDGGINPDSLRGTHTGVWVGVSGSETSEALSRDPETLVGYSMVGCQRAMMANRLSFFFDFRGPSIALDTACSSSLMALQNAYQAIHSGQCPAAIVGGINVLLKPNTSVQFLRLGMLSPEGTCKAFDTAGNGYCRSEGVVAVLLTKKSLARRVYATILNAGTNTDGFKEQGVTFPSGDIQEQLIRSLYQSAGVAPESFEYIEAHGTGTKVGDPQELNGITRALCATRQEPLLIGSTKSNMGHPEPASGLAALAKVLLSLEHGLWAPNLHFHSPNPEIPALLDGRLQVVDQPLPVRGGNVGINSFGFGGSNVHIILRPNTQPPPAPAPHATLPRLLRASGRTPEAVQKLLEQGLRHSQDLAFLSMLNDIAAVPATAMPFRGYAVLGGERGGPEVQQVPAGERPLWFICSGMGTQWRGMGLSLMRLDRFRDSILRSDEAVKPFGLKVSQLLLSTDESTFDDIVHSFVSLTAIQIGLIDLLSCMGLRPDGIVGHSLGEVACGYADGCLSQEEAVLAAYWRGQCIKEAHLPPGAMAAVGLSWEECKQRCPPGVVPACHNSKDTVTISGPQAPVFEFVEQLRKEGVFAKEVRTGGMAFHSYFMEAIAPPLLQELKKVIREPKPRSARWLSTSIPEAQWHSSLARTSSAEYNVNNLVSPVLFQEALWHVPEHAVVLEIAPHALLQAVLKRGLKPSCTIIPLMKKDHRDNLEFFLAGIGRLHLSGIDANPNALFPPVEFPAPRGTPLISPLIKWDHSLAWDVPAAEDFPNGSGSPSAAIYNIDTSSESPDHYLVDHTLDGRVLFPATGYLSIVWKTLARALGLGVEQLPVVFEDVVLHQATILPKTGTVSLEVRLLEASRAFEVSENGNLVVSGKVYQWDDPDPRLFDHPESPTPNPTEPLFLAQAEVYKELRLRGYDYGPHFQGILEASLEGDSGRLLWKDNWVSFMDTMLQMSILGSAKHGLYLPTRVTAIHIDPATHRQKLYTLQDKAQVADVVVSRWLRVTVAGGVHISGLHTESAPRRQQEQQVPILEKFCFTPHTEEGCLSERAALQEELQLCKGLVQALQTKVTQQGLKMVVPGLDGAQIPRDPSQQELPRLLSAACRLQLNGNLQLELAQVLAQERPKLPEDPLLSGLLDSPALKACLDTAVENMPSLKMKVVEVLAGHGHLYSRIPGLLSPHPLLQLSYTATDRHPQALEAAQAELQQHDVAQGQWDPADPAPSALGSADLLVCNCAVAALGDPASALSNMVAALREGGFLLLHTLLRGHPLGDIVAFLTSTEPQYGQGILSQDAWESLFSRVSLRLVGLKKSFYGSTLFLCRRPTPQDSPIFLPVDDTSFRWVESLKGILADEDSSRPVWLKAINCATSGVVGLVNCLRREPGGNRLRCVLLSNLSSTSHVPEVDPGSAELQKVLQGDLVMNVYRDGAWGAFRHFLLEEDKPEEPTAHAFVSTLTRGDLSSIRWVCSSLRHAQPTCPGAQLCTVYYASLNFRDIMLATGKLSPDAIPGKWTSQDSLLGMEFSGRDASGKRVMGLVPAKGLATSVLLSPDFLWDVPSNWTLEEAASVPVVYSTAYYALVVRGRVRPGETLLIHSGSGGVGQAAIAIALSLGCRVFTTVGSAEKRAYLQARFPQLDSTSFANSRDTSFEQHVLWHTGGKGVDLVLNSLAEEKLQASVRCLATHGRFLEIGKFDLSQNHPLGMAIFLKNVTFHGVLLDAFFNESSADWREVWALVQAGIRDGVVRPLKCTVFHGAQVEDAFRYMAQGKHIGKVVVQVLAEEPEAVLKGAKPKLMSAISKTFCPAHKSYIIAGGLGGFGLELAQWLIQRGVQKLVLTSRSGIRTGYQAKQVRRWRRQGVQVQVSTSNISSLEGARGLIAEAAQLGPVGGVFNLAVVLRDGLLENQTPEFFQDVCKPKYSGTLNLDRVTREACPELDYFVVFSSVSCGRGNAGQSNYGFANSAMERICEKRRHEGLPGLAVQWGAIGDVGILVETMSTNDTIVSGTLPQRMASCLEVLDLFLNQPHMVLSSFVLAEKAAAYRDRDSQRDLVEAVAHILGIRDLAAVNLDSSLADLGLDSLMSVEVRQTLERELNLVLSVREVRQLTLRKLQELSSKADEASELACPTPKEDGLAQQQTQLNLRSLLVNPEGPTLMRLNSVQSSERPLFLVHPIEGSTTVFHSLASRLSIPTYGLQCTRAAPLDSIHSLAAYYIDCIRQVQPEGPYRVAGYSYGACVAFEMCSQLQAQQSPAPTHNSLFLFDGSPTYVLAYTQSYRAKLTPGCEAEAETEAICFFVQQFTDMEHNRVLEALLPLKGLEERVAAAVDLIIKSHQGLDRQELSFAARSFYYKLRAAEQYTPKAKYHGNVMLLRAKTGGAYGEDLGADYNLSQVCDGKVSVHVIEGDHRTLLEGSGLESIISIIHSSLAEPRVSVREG
Broad substrate specificity ATP-binding cassette transporter ABCG2 (Homo sapiens), sequence (Q9UNQ0 whole entry, looked up): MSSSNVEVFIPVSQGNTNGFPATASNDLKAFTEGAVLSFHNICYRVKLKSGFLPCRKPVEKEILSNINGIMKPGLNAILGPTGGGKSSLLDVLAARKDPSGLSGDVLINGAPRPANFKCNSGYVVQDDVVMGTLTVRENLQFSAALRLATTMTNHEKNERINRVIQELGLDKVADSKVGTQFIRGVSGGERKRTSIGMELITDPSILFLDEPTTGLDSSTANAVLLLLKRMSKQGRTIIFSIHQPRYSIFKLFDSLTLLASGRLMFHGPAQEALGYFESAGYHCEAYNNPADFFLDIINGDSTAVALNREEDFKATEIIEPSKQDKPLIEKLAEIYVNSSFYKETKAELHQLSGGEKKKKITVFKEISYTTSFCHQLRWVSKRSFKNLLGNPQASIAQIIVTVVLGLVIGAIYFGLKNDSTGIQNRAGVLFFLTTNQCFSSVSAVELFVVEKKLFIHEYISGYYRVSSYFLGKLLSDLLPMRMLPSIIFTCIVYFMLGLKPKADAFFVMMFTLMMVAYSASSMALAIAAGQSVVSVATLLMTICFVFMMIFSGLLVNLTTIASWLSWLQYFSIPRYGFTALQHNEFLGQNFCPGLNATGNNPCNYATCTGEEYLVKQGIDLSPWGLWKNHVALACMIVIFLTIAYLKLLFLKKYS

CC1(C)CC(N=C=O)CC(C)(CN=C=O)C1 (stereo unspecified)
active: [1] 69700 nM | [14] 50000 nM
not listed: [19]
inactive: all other assays above

CNC(=O)[C@H]1O[C@@H](n2cnc3c(NCc4cc(Cl)ccc4OCc4cc(C)no4)ncnc32)[C@H](O)[C@@H]1N
not listed: [19]
inactive: all other assays above

O=C(OCCCCCOC(=O)c1ccccc1)c1ccccc1
inactive: [1] | [3] | [19] | [12] | [18]
active: [2] 2480 nM | [4] 2780 nM | [5] 503 nM | [6] 1180 nM | [8] 1190 nM | [9] 2130 nM | [10] 140 nM | [11] 270 nM | [13] 12700 nM | [14] 572 nM | [16] 773 nM | [17] 50000 nM

CCCCCCCC=O
active: [6] 50000 nM
not listed: [19]
inactive: all other assays above
